Compound activity as filed in PubChem.
Sm TGR inh: qHTS Assay for the Inhibitors of Schistosoma Mansoni Peroxiredoxins | AID 485364, 2010 | Schistosoma mansoni thioredoxin glutathione reductase (TGR), Q962Y6 | 360,000 tested, 3% active | Potency, µM (titrated, usually from 114 µM), for the others: top-dose activity change, negative = inhibition, most hits filed as inhibitors | purified TGR, DTNB reduction, TNB absorbance 405 nm; further: potency means the concentration at half of the fitted maximal effect; on the % scale 0 is the no-effect control and ±100 the full control effect; nearly all actives have a fitted effect of over 60% in size
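Kinetic colorimetric format: TGR-catalysed, NADPH-driven DTNB reduction monitored via TNB absorbance. Enzyme dispensed at 20 nM; compound exposure 15 min at room temperature before reaction start.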
SARS PLP yeast: qHTS of Yeast-based Assay for SARS-CoV PLP | S. cerevisiae expressing SARS-CoV PLpro, growth rescue | Potency, µM (series often up to 32.9 µM), without a hit: at the top dose activity, positive = growth rescue, most hits filed as activators | 330,000 tested, 0.19% active | AID 485353, 2010; calls by dose curve; further: potency means the concentration at half of the fitted maximal effect; 0% is about no effect; nearly all actives have a fitted effect of over 55% in size
Pf growth 48h: Primary qHTS for delayed death inhibitors of the malarial parasite plastid, 48 hour incubation; P. falciparum luciferase growth in erythrocytes, 48 h; Potency, µM (series often up to 28.7 µM), inactives show at the highest dose activity change, negative = inhibition, usual class: inhibitors; 310,000 tested, 5.9% active; AID 504832, 2011; further: potency means the concentration at half of the fitted maximal effect; on the % scale 0 is the no-effect control and ±100 the full control effect
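Growth was read as firefly luciferase luminescence after a 48 h, 37 C, 5% CO2 exposure of compounds to reporter-bearing P. falciparum cultures (0.1% parasitemia, 2% hematocrit final) in Albumax-supplemented RPMI 1640.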
Pf growth 96h: Primary qHTS for delayed death inhibitors of the malarial parasite plastid, 96 hour incubation. Potency, µM (highest dose often 28.7 µM), for the others: top-dose activity change, negative = inhibition, usual class: inhibitors. 320,000 tested, 6.9% active. P. falciparum luciferase reporter growth, 96 h; further: potency means the concentration at half of the fitted maximal effect; on the % scale 0 is the no-effect control and ±100 the full control effect
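Erythrocytes infected with luciferase-expressing P. falciparum were dispensed at 2% hematocrit and 0.05% parasitemia (final), then incubated with compounds 96 hours at 37 C in 5% CO2. Luminescence after detection reagent addition reported growth.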
HCV inh: qHTS Assay for Inhibitors of Hepatitis C Virus (HCV). Huh7.5.1 HCVcc-Cre infection, luciferase reporter, 44 h. Potency, µM (top dose mostly 41.8 µM), inactives show at the top dose activity change, negative = inhibition, usual class: inhibitors. 340,000 tested, 3.4% active; further: potency means the concentration at half of the fitted maximal effect; on the % scale 0 is the no-effect control and ±100 the full control effect
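1,000 cells/well; 4 h culture; + compound; + HCVcc-Cre (~0.5 moi); 44 h; luciferase substrate, RT 15 min; read 15 sec.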
HCMV inh: qHTS Assay for inhibitors of the human cytomegalovirus (HCMV); activity change, negative = inhibition, % at 57.5 µM; 410,000 tested, 4.5% active; HFF cells, HCMV-luciferase reporter, 72 h; hits give low values; in the data active means activity change below about -60%; inconclusive means no clear call, values can overlap the other calls; inactive means above about -39%; further: on the % scale 0 is the no-effect control and ±100 the full control effect
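Inhibition of viral replication was scored as loss of reporter luminescence in HFFs infected with HCMV-luciferase (MOI 1 PFU/cell) for 72 h; compounds tested at 2 doses, normalized to buffer and Salinomycin controls.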
The depositor's hits bear a star; ? = inconclusive; . = no result shown; [ ] = remark or other dose. Compounds with a hit are over-represented: about 15% of the library has one in this group of screens. Unless noted, the call rests on the fitted dose curve; in most records, active means well fitted curve in the direction sought with a large enough effect; inconclusive means small, poorly fitted or top-dose-only effect, or another doubt; inactive means no such curve, though single readings can be large; an effect the other way counts as inactive or inconclusive.

SMILES | Sm TGR inh | SARS PLP yeast | Pf growth 48h | Pf growth 96h | HCV inh | HCMV inh
O=C(/C=C/c1ccncc1)c1ccc2c(c1)OCCO2 | 45µM* | -6% | -1% | ? | -4% | 26
O=C(CCN1C(=O)/C(=C/c2cccs2)SC1=S)Nc1cccc(O)c1 | -12% | 7% | 3% | 3% | -26% | -8
Cc1cccc(-c2nn(-c3ccccc3)cc2C(=O)NCC(c2cccs2)N2CCOCC2)c1 (centres undefined) | 10% | 7% | 13µM* | ? | ? | 19
CNC(=O)C(=O)Nc1cc2c3c(c1)C(C)C(=O)N3CCC2 (centres undefined) | -6% | 2% | 10% | -30% | -1% | -4
CCOc1ccc(CNC(=O)C2=Cc3cc(Br)ccc3OC2)cc1OC | -3% | . | . | . | . | -9
Cc1ccc(NC(=O)CSCC(=O)Nc2ncc3c(n2)CC(c2ccco2)CC3=O)cc1 (centres undefined) | 50µM* | ? | 12% | ? | 5% | .
Cc1ccc(O)c(NC(=O)CCSc2nc(-c3ccco3)cc(C(F)(F)F)n2)c1 | 1% | . | . | . | . | -29
Cc1ccc(N2NC(=O)/C(=C\c3cc4c(cc3[N+](=O)[O-])OCO4)C2=O)cc1C | ? | 14% | 10µM* | 0% | 7% | 102
Cc1cc(C)cc(NCc2cc(=O)oc3cc(-c4ccccc4)c(O)cc23)c1 | -7% | -21% | 4.7µM* | 2.3µM* | 10% | ?
Cc1ccc(-n2nc3c(=O)n(C(C)C(=O)NCc4ccccc4C)nc(C)c3c2C)cc1 (centres undefined) | -2% | . | . | . | . | 0
Cc1nc2c(=O)n(C)c(=O)nc-2n(C)n1 | ? | -62% | 0.33µM* | -9% | 0.56µM* | -103*
CCCC[C@]12Cc3ccccc3C(O1)c1c(c3ccccc3oc1=O)O2 | 1%[22.9 µM] | 1%[6.58 µM] | -2%[5.75 µM] | ? | . | .
Cc1ccccc1-c1ccccc1CN1[C@@H](C(C)C)COCCS1(=O)=O | . | -32% | . | . | -1% | ?
COc1cc(/C=C(/C#N)c2nc3ccccc3[nH]2)ccc1OCC(=O)Nc1ccccc1C(C)C | 34% | -2% | ? | 9.3µM* | ? | 33
C[C@@H]1CN([C@@H](C)CO)C(=O)CCCn2nncc2CO[C@H]1CN(C)Cc1ccc2cccnc2c1 | . | . | . | . | . | -6
CCOC(=O)C1CCCN(C(=O)c2cc(S(=O)(=O)Nc3ccccc3OC)ccc2C)C1 (centres undefined) | -3% | 3% | ? | ? | 10µM* | 0
Cn1c(=O)c2c(nc(CN3CCC(C(N)=O)CC3)n2Cc2c(F)cccc2Cl)n(C)c1=O | 5% | -6% | ? | 10µM* | -15% | 14
O=C(CCN1C(=O)[C@@H]2Cc3ccccc3CN2C1=O)NCc1ccccc1Cl | -2% | -1% | -28% | ? | 13% | -26
O=C(c1ccc2nc(-c3ccco3)c(-c3ccco3)nc2c1)N1CCN(c2ncccn2)CC1 | 10µM* | -7% | -2% | 1% | -26% | 56
CCCCCc1cc(=O)oc2c(C(CCN(CC)CC)c3ccc(N(C)C)cc3)c(OC)cc(OC)c12 (centres undefined) | -7% | 8% | ? | ? | ? | -75*
COC(=O)C(c1ccccc1Cl)N1CCc2sccc2C1 (centres undefined) | . | . | ? | 11µM* | . | .
CCCN(CCC)C(=O)c1ccc2nc(-c3ccc(OC)c(OC)c3)c(-c3ccc(OC)c(OC)c3)nc2c1 | 3% | 1% | 7.4µM* | 17% | ? | 102
CC(C)c1ccc(-c2nnc(SCC(=O)NC3CC3)n2C)cc1 | -2% | 6% | 55% | 0% | 14% | 20
O=C(Nc1ccccc1)N1CCN(c2ccc(C(F)(F)F)cn2)CC1 | -2% | 3% | . | -14% | ? | -35
